The target of one experiment is pT7_6His-AlfaTag-HOXD13 (human, UniProt P35453 263-343). Briefly: PADIT-seq. The settings on record: dsDNA, one strand shown.
A further experiment concerns the target pT7_6His-AlfaTag-ZIF268 (human, UniProt P18146 335-423). Briefly: PADIT-seq. The settings on record: dsDNA, one strand shown.

Sequence of pT7_6His-AlfaTag-HOXD13 (P35453 263-343): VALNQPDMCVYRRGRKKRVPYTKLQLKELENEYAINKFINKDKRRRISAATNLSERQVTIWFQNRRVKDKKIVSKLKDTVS

Turning to “CTCGAGGATATCAAGATCTGGCCTCGGCTCGTGGGCGGGAACCTCTAGCTAGCCGACTCACTATAGGGATAATCGCCCTGAGCAAAGACC”, the binding signal with pT7_6His-AlfaTag-HOXD13 is -0.771 ± 0.106 log2FC; with pT7_6His-AlfaTag-ZIF268, 2.74 ± 0.0778 log2FC.
The matching figures for “CTCGAGGATATCAAGATCTGGCCTCGGCACCATAAAAGGAACCTCTAGCTAGCCGACTCACTATAGGGATAATCGCCCTGAGCAAAGACC”: 2.69 ± 0.0753 log2FC and 0.0345 ± 0.0841 log2FC.
Take “CTCGAGGATATCAAGATCTGGCCTCGGCATTTTACTCGGAACCTCTAGCTAGCCGACTCACTATAGGGATAATCGCCCTGAGCAAAGACC”: the binding signal with pT7_6His-AlfaTag-HOXD13 was 0.755 ± 0.0905 log2FC; in the experiment with pT7_6His-AlfaTag-ZIF268 it was 0.0783 ± 0.0882 log2FC.
The matching figures for “CTCGAGGATATCAAGATCTGGCCTCGGCGTATGGGCGGGAACCTCTAGCTAGCCGACTCACTATAGGGATAATCGCCCTGAGCAAAGACC”: -0.957 ± 0.105 log2FC and 0.246 ± 0.0831 log2FC.
For “CTCGAGGATATCAAGATCTGGCCTCGGCGTTTTAACAGGAACCTCTAGCTAGCCGACTCACTATAGGGATAATCGCCCTGAGCAAAGACC” the same measures were 1.92 ± 0.0739 log2FC and 0.0535 ± 0.0797 log2FC.
Turning to “CTCGAGGATATCAAGATCTGGCCTCGGCGCGTGGGTCGGAACCTCTAGCTAGCCGACTCACTATAGGGATAATCGCCCTGAGCAAAGACC”, the binding signal with pT7_6His-AlfaTag-HOXD13 is -0.691 ± 0.125 log2FC; with pT7_6His-AlfaTag-ZIF268 it was 1.38 ± 0.0983 log2FC.
“CTCGAGGATATCAAGATCTGGCCTCGGCACACCACGCGGAACCTCTAGCTAGCCGACTCACTATAGGGATAATCGCCCTGAGCAAAGACC”: the binding signal with pT7_6His-AlfaTag-HOXD13 is -0.837 ± 0.131 log2FC; with pT7_6His-AlfaTag-ZIF268, 0.0231 ± 0.103 log2FC.
The matching figures for “CTCGAGGATATCAAGATCTGGCCTCGGCTACATAAAAGGAACCTCTAGCTAGCCGACTCACTATAGGGATAATCGCCCTGAGCAAAGACC”: 2.05 ± 0.0966 log2FC and 0.0761 ± 0.103 log2FC.
Consider “CTCGAGGATATCAAGATCTGGCCTCGGCGTTTTAGTGGGAACCTCTAGCTAGCCGACTCACTATAGGGATAATCGCCCTGAGCAAAGACC”, for which the binding signal was determined as 1.76 ± 0.0845 log2FC in the experiment with pT7_6His-AlfaTag-HOXD13 and 0.0814 ± 0.0894 log2FC with pT7_6His-AlfaTag-ZIF268.
Turning to “CTCGAGGATATCAAGATCTGGCCTCGGCCGCTTTCGCGGAACCTCTAGCTAGCCGACTCACTATAGGGATAATCGCCCTGAGCAAAGACC”, the binding signal with pT7_6His-AlfaTag-HOXD13 was -1.06 ± 0.128 log2FC; with pT7_6His-AlfaTag-ZIF268 it was 0.0116 ± 0.104 log2FC.
For “CTCGAGGATATCAAGATCTGGCCTCGGCTGTTGGGCGGGAACCTCTAGCTAGCCGACTCACTATAGGGATAATCGCCCTGAGCAAAGACC” the same measures were -1.03 ± 0.1 log2FC and 0.111 ± 0.0773 log2FC.
“CTCGAGGATATCAAGATCTGGCCTCGGCATTTTATACGGAACCTCTAGCTAGCCGACTCACTATAGGGATAATCGCCCTGAGCAAAGACC”: the binding signal with pT7_6His-AlfaTag-HOXD13 came to 2.61 ± 0.0763 log2FC; with pT7_6His-AlfaTag-ZIF268, 0.0469 ± 0.0817 log2FC.
As to “CTCGAGGATATCAAGATCTGGCCTCGGCAGTTTAAAAGGAACCTCTAGCTAGCCGACTCACTATAGGGATAATCGCCCTGAGCAAAGACC”, the binding signal was determined as 2.23 ± 0.0764 log2FC with pT7_6His-AlfaTag-HOXD13 and 0.0518 ± 0.0805 log2FC with pT7_6His-AlfaTag-ZIF268.
With “CTCGAGGATATCAAGATCTGGCCTCGGCTTTTTACCAGGAACCTCTAGCTAGCCGACTCACTATAGGGATAATCGCCCTGAGCAAAGACC”, the values for the binding signal with pT7_6His-AlfaTag-HOXD13 and with pT7_6His-AlfaTag-ZIF268 were 0.621 ± 0.101 log2FC and 0.0254 ± 0.098 log2FC, respectively.
The matching figures for “CTCGAGGATATCAAGATCTGGCCTCGGCGTTTTATTGGGAACCTCTAGCTAGCCGACTCACTATAGGGATAATCGCCCTGAGCAAAGACC”: 3.37 ± 0.0853 log2FC and 0.0618 ± 0.0949 log2FC.
The matching figures for “CTCGAGGATATCAAGATCTGGCCTCGGCAGCCCACGCGGAACCTCTAGCTAGCCGACTCACTATAGGGATAATCGCCCTGAGCAAAGACC”: -0.926 ± 0.109 log2FC and 0.806 ± 0.0795 log2FC.
For “CTCGAGGATATCAAGATCTGGCCTCGGCATATTAAAAGGAACCTCTAGCTAGCCGACTCACTATAGGGATAATCGCCCTGAGCAAAGACC” the same measures were 2.69 ± 0.07 log2FC and 0.0247 ± 0.0768 log2FC.
“CTCGAGGATATCAAGATCTGGCCTCGGCCATTGGGCGGGAACCTCTAGCTAGCCGACTCACTATAGGGATAATCGCCCTGAGCAAAGACC”: the binding signal with pT7_6His-AlfaTag-HOXD13 is -0.505 ± 0.104 log2FC; in the experiment with pT7_6His-AlfaTag-ZIF268, 0.139 ± 0.0899 log2FC.
Consider “CTCGAGGATATCAAGATCTGGCCTCGGCTTTTTACCTGGAACCTCTAGCTAGCCGACTCACTATAGGGATAATCGCCCTGAGCAAAGACC”, for which the binding signal with pT7_6His-AlfaTag-HOXD13 was -0.185 ± 0.138 log2FC; with pT7_6His-AlfaTag-ZIF268, 0.019 ± 0.125 log2FC.
“CTCGAGGATATCAAGATCTGGCCTCGGCAGATGGGCGGGAACCTCTAGCTAGCCGACTCACTATAGGGATAATCGCCCTGAGCAAAGACC” registered a binding signal with pT7_6His-AlfaTag-ZIF268 of 0.0303 ± 0.101 log2FC.
Consider “CTCGAGGATATCAAGATCTGGCCTCGGCGTTTTAAGTGGAACCTCTAGCTAGCCGACTCACTATAGGGATAATCGCCCTGAGCAAAGACC”, for which the binding signal with pT7_6His-AlfaTag-HOXD13 is 0.876 ± 0.107 log2FC; with pT7_6His-AlfaTag-ZIF268, 0.00666 ± 0.106 log2FC.
For “CTCGAGGATATCAAGATCTGGCCTCGGCGCCCCACGCGGAACCTCTAGCTAGCCGACTCACTATAGGGATAATCGCCCTGAGCAAAGACC”, the binding signal was -0.996 ± 0.127 log2FC with pT7_6His-AlfaTag-HOXD13 and 0.0171 ± 0.103 log2FC in the experiment with pT7_6His-AlfaTag-ZIF268.
For “CTCGAGGATATCAAGATCTGGCCTCGGCGCGTGGGTTGGAACCTCTAGCTAGCCGACTCACTATAGGGATAATCGCCCTGAGCAAAGACC” the same measures were -1.06 ± 0.134 log2FC and 2.53 ± 0.0963 log2FC.
Consider “CTCGAGGATATCAAGATCTGGCCTCGGCCGCCCACAGGGAACCTCTAGCTAGCCGACTCACTATAGGGATAATCGCCCTGAGCAAAGACC”, for which the binding signal with pT7_6His-AlfaTag-ZIF268 worked out at 0.494 ± 0.158 log2FC.
As for “CTCGAGGATATCAAGATCTGGCCTCGGCGTTTTAGGCGGAACCTCTAGCTAGCCGACTCACTATAGGGATAATCGCCCTGAGCAAAGACC”, the binding signal is -0.768 ± 0.146 log2FC with pT7_6His-AlfaTag-HOXD13 and 0.0528 ± 0.123 log2FC in the experiment with pT7_6His-AlfaTag-ZIF268.
For “CTCGAGGATATCAAGATCTGGCCTCGGCCTTTTACGAGGAACCTCTAGCTAGCCGACTCACTATAGGGATAATCGCCCTGAGCAAAGACC” the same measures were 3.52 ± 0.0778 log2FC and 0.0308 ± 0.0876 log2FC.
For “CTCGAGGATATCAAGATCTGGCCTCGGCGTTTTATGCGGAACCTCTAGCTAGCCGACTCACTATAGGGATAATCGCCCTGAGCAAAGACC” the same measures were 2.07 ± 0.0741 log2FC and 0.0171 ± 0.08 log2FC.

These data come from paper doi:10.1101/2024.03.05.583629.
